Consider 40 compounds from PubChem BioAssay (NCI).

Compounds without any hit were thinned out: in the full panel of roughly 79,000, 15% have a hit. Activity calls are given as the source filed them. Cut-off read from the data, not from the text of the source: active = growth inhibition above about 70%; inactive = the rest. Where a SMILES comes first, the peptide text is derived from it. Bridges are numbered along the chain shown (N, C = ends). Roman numbers before positions name the chains, in order. The star is where a group is joined. Cbz = O=C(OCc1ccccc1)*

A short description of this assay: NCI Yeast Anticancer Drug Screen. Data for the mlh1 rad18 strain (AID 175). Particulars: S. cerevisiae mlh1 rad18 strain growth inhibition; at 50.0 µM; active compounds read high. In short, it runs like this: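 Inhibition values reflect reduced growth of mutant yeast versus vehicle-treated controls following compound exposure; the mutations affect DNA damage repair.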
In the case of `C/C(=N\Nc1cc(C)nc2cc3c(cc12)OCO3)c1cn(C)n(-c2ccccc2)c1=O`, the growth inhibition was 39.1% (inactive).

As to `[Cu+2].[Cu+2].c1ccc2c(c1)-c1nc-2nc2[n-]c(nc3nc(nc4[n-]c(n1)c1ccccc41)-c1ccccc1-3)c1cc3c4nc5nc(nc6[n-]c(nc7nc(nc([n-]4)c3cc21)-c1ccccc1-7)c1ccccc61)-c1ccccc1-5`, the growth inhibition is 11.3% (inactive).

Turning to `O=C(CC(c1ccccc1)C(Br)[N+](=O)[O-])c1ccccc1` (stereo not given), the growth inhibition is 32.4% (inactive).

For `Cc1c(-c2ccccc2)c(=O)oc2cc(O)ccc12`, the growth inhibition was 11.2% (inactive).

Regarding `COC(=O)NC1CC/C=C\CCC1I` (stereo not given), the growth inhibition is 4.7% (inactive).

`CC(C)C(NC(=O)C(CSSCC(NC(=O)OCc1ccccc1)C(=O)NC(C(=O)O)C(C)C)NC(=O)OCc1ccccc1)C(=O)O` (stereo not drawn) (I: Cbz-Cys-Val-OH / II: Cbz-Cys-Val-OH; disulfide I:1-II:1; configuration not given here): the growth inhibition is 3.3% (inactive).

Turning to `O=C(O)c1n[nH]c2ccccc12`, the growth inhibition was -9.85% (inactive).

With `OCC1OC(O)CC1O` (stereo not given), the growth inhibition is -0.05% (inactive).

For the compound `CC1(C(=O)O)CCCC1C(CCC(=O)O)C(=O)O` (stereo not given), the growth inhibition is -35.1% (inactive).

`Cc1cc(Cl)c2ccc(Cl)c(C)c2n1`: the growth inhibition is 0.15% (inactive).

For `C/C(=N\NC(=O)c1ccncc1)c1ccccc1Cl`, the growth inhibition was -17.4% (inactive).

Consider `O=C(O)[C@H](c1ccccc1)[C@@H](C(=O)O)c1ccccc1`, for which the growth inhibition is -1.4% (inactive).

`CC(=O)Nc1cc(F)c(N=Nc2ccc([N+](=O)[O-])cc2)c(F)c1`: the growth inhibition was -10.3% (inactive).

Turning to `O=[N+]([O-])c1ccc(Oc2ccc(S(=O)(=O)O)cc2)cc1`, the growth inhibition is 2.5% (inactive).

As to `COc1ccc(NC(=S)NN)cc1`, the growth inhibition is 6.2% (inactive).

Turning to `O=S(=O)([N-]c1nc2ccccc2nc1-[n+]1ccccc1)c1ccccc1`, the growth inhibition is -22.6% (inactive).

In the case of `ClCCOCc1ccc(Cl)cc1Cl`, the growth inhibition was 19.9% (inactive).

As to `Cc1ccc(Nc2nc(NS(=O)(=O)c3cc(C)c(Cl)cc3S)n(C)n2)cc1`, the growth inhibition is -21.8% (inactive).

Regarding `CC(c1ccccc1)/[N+]([O-])=C/c1ccccc1` (stereo not given), the growth inhibition is -21.6% (inactive).

`COCCOC(=O)c1ccccc1O`: the growth inhibition was -1.25% (inactive).

Consider `COCn1c(C)c(C)c2c(=O)oc(=O)[nH]c21`, for which the growth inhibition is -25.5% (inactive).

Turning to `C=CCC(OC(C)=O)c1cccc(OC)c1OC` (stereo not given), the growth inhibition was -5.3% (inactive).

On to `c1ccc(CN2COc3c(ccc4c5c(ccc34)CN(Cc3ccccc3)CO5)C2)cc1`, for which the growth inhibition is -9.15% (inactive).

In the case of `Cc1ccc(NC(=O)/C(Cc2nc3ccc([N+](=O)[O-])cc3[nH]c2=O)=N\NC(=O)C[n+]2ccccc2)c(C)c1`, the growth inhibition is -7.65% (inactive).

Take `Nc1ccc(C(=O)N/N=C/C=C/c2ccccc2)cc1`: the growth inhibition was 8.05% (inactive).

Take `COC1OC2COC(c3ccccc3)OC2C(OC(=O)c2ccc([N+](=O)[O-])cc2)C1OS(=O)(=O)c1ccc(C)cc1` (stereo not given): the growth inhibition was 15.8% (inactive).

For `C1CCC2(CC1)OCCO2`, the growth inhibition was 0.6% (inactive).

Consider `C/C(=N\NC(N)=S)c1cc(C)c(C)cc1C`, for which the growth inhibition was 65.8% (inactive).

Take `Cc1ccc(Nc2ccc(Nc3ccc(C)cc3)c3c2C(=O)c2ccccc2C3=O)cc1`: the growth inhibition was -4.45% (inactive).

Regarding `O=C1C=C(CCC2=CC(=O)c3ccccc3C2=O)C(=O)c2ccccc21`, the growth inhibition is -28.6% (inactive).

Regarding `CC(=O)c1sc2c(c1OC(=O)c1cccs1)c(=O)n(-c1ccccc1)c(=S)n2-c1ccccc1`, the growth inhibition was 3.9% (inactive).

Consider `c1ccc(-c2cnn3c(-c4ccccc4)cnnc23)cc1`, for which the growth inhibition was 4.65% (inactive).

For the compound `CC(C)NCC(C)(C)[N+](=O)[O-]`, the growth inhibition is -0.95% (inactive).

As for `O=[N+]([O-])c1ccc(N=C/C=C/Nc2ccc([N+](=O)[O-])cc2)cc1`, the growth inhibition was 20.8% (inactive).

On to `Cc1cc2c(cc1C)C(=O)c1ccccc1C2=O`, for which the growth inhibition was -21.8% (inactive).

With `O=C(c1nc2ccc([N+](=O)[O-])cc2[nH]c1=O)C(O)c1ccc([N+](=O)[O-])cc1` (stereo not given), the growth inhibition is 31.5% (inactive).

`O=C(/C=C/c1ccc2c(c1)OCO2)NCc1ccco1`: the growth inhibition is -34.9% (inactive).

Turning to `CC1=CC(=O)N2CCN=C2S1`, the growth inhibition was -5.75% (inactive).

With `CCOc1ccc(/C(Cl)=C(\C=O)c2ccc(OC)c(OC)c2)cc1OCC`, the growth inhibition was 2.55% (inactive).

For the compound `COC(=O)[C@@]1(NC(=O)C(CC(=O)OC(C)(C)C)NC(=O)OC(C)(C)C)C[C@H]1C` (stereo not given in full), the growth inhibition is -14% (inactive).
